Laboratory results reported in PubChem BioAssay (NCATS).
Inconclusive results are not listed. The source made the active and inactive calls. Unless noted, the call rests on the fitted dose curve; in most records, active means well fitted curve in the direction sought with a large enough effect; inconclusive means small, poorly fitted or top-dose-only effect, or another doubt; inactive means no such curve, though single readings can be large; an effect the other way counts as inactive or inconclusive.

Columns and labels:
[1] = Quantitative High-Throughput drug screen in 47 multiple myeloma cell lines against the NCATS MIPE library collection: OPM2_DSMZ cell viability assay (AID 1919872); further: nearly all actives have a fitted effect of over 30% in size
Method in brief: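 CellTiter-Glo luminescence (ATP) after 48 h compound exposure, 37C/5% CO2; 500 cells/well; MIPE 4.0 approved/investigational drugs pinned in; DMSO = 100%, media only = 0% viability.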

[2] = Quantitative High-Throughput drug screen in 47 multiple myeloma cell lines against the NCATS MIPE library collection: KMS11_JCRBsus cell viability assay (AID 1919873); further: nearly all actives have a fitted effect of over 50% in size
Method in brief: (§1)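 qHTS format: cells plated (500/well), pin-dosed with MIPE 4.0 compounds, kept 48 h at 37 °C. Readout was CellTiter-Glo luminescence, median RLU.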

[3] = qHTS drug screen for cell cycle checkpoint inhibitors in PARPi-resistant BRCA-mutant ovarian cancer cell lines. (AID 1963452; calls by dose curve); details: PEO1/OlaR viability, CellTiter-Glo luminescence, 96 h; for Z-AUC: stronger effect = lower value
Method in brief: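 PEO1, PEO4 and PEO1/OlaR ovarian cancer cells, 600 per well, exposed 96 h at 37C to a dilution series. Viability read by CellTiter-Glo luminescence, normalized to DMSO and empty wells; activity summarized as Z-AUC.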

[4] = qHTS for identification of novel therapeutic agents for treatment of microphthalmiaassociated transcription factor (MiT) renal cell carcinoma (RCC) (AID 1963991; calls by dose curve); details: CellTiter-Glo, 48 h; for z-score: stronger effect = lower value
Method in brief: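 Viability of three TFE3-fusion renal carcinoma lines measured by CellTiter-Glo after 48 h treatment with each of 1912 compounds at 11 concentrations. Responses scaled between DMSO (100%) and empty wells (0%) before curve fitting.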

[5] = qHTS profiling for inhibitors of Plasmodium falciparum proliferation (AID 504749); further: nearly all actives have a fitted effect of over 60% in size;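 on activity, negative = inhibition: 0% = DMSO vehicle and full inhibition = artemisinin control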; details: P. falciparum in erythrocytes, SYBR Green DNA, 72 h
Method in brief: (§2)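 Quantitative HTS: compounds pinned into medium, infected erythrocytes added (0.3% parasitemia, 2.5% hematocrit), 72 h culture at 37 C under 5% CO2. Saponin/Triton lysis with SYBR Green I, overnight RT, then fluorescence read.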

3D7 = assay: as above; details: P. falciparum in erythrocytes, SYBR Green DNA, 72 h; series mostly up to 28.7 µM
Method in brief: as §2

7G8 = assay: as above; details: P. falciparum in erythrocytes, SYBR Green DNA, 72 h; series mostly up to 28.7 µM
Method in brief: as §2

AA1029 = assay: as above; details: P. falciparum in erythrocytes, SYBR Green DNA, 72 h; series mostly up to 28.7 µM
Method in brief: as §2

AS120 = assay: as above; details: P. falciparum in erythrocytes, SYBR Green DNA, 72 h; series mostly up to 28.7 µM
Method in brief: as §2

[6] = Quantitative High-Throughput drug screen in 47 multiple myeloma cell lines against the NCATS MIPE library collection: KMS28BM_JCRB cell viability assay (AID 1919874); further: nearly all actives have a fitted effect of over 35% in size
Method in brief: as §1

[7] = measured here: PEO1 parental Z-AUC
[8] = TFE3-RCC UOK109 viability, measured here: UOK109 Z-AUC
[9] = TFE3-RCC viability, measured here: UOK124 Z-AUC
[10] = TFE3-RCC viability, measured here: UOK145 Z-AUC
[11] = at 12.8 µM (top of the series), parasite line A
[12] = at 12.8 µM (top of the series), parasite line B
[13] = at 28.7 µM (top of the series), parasite line A
[14] = at 28.7 µM (top of the series), parasite line B
Potency means the concentration at half of the fitted maximal effect.

## CCCCc1ccc2nc(NC(=O)OC)[nH]c2c1
[1]
  Potency: 0.0166 µM (active)
[2]
  Potency: 0.0033 µM (active)
[3]
  Potency: 0.0389 µM (active)
[3]; [7]
  Z-AUC: -1.68
[3]; measured here: PEO4 Z-AUC
  Z-AUC: -1.66
[4]; TFE3-RCC UOK109 viability, active = Z-AUC below -0.8 in all three lines
  Potency: 0.0166 µM (active)
[4]; [8]
  z-score: -1.8
[4]; [9]
  z-score: -3.11
[4]; [10]
  z-score: -1.73
[5]; [11]
  activity, negative = inhibition: 2.35% (inactive)
[5]; [12]
  activity, negative = inhibition: 6.2% (inactive)
3D7
  Potency: inactive
7G8
  Potency: inactive
AA1029
  Potency: inactive
AS120
  Potency: inactive

## N=C(N=C(N)N)N1CCOCC1
[1]
  Potency: inactive
[2]
  Potency: inactive
[6]
  Potency: inactive
[5]; [11]
  activity, negative = inhibition: -9.52% (inactive)
[5]; [12]
  activity, negative = inhibition: 11.1% (inactive)
3D7
  Potency: inactive
7G8
  Potency: inactive
AA1029
  Potency: inactive

## CC(C)(S)[C@@H](N)C(=O)O
[1]
  Potency: inactive
[2]
  Potency: inactive
[3]
  Z-AUC: 0.193 (inactive)
[3]; [7]
  Z-AUC: 0.891
[3]; measured here: PEO4 Z-AUC
  Z-AUC: 1.3
[5]; [13]
  activity, negative = inhibition: 1.57% (inactive)
[5]; [14]
  activity, negative = inhibition: -13.2% (inactive)
3D7
  Potency: inactive
7G8
  Potency: inactive
AA1029
  Potency: inactive
AS120
  Potency: inactive

## CCCCCCCCCCCCCCCCCCCCCCO
[1]
  Potency: inactive
[6]
  Potency: inactive
[3]
  Z-AUC: 0.761 (inactive)
[3]; [7]
  Z-AUC: 0.472
[3]; measured here: PEO4 Z-AUC
  Z-AUC: 0.414
[4]; [8]
  z-score: 0.385
[4]; [9]
  z-score: 0.0399
[4]; [10]
  z-score: 0.476
[5]; [13]
  activity, negative = inhibition: -0.041% (inactive)
[5]; [14]
  activity, negative = inhibition: -11.9% (inactive)
3D7
  Potency: inactive
7G8
  Potency: inactive
AA1029
  Potency: inactive
AS120
  Potency: inactive

## CN(c1nccc(=O)[nH]1)C1CCN(c2nc3ccccc3n2Cc2ccc(F)cc2)CC1
[1]
  Potency: inactive
[2]
  Potency: inactive
[5]; [13]
  activity, negative = inhibition: -22.1% (inactive)
[5]; [14]
  activity, negative = inhibition: -10.5% (inactive)
3D7
  Potency: inactive
7G8
  Potency: 11.2 µM (active)

## CCOC(=O)c1c(C)n(C)c2ccc(O)cc12
[1]
  Potency: inactive
[2]
  Potency: inactive
[3]
  Z-AUC: 1.13 (inactive)
[3]; [7]
  Z-AUC: 0.765
[3]; measured here: PEO4 Z-AUC
  Z-AUC: 0.891
[5]; [13]
  activity, negative = inhibition: 15.4% (inactive)
[5]; [14]
  activity, negative = inhibition: 20.5% (inactive)
3D7
  Potency: inactive
7G8
  Potency: inactive
AA1029
  Potency: inactive
AS120
  Potency: inactive

## CC1(C)C(=O)N(CCN2CCC(C(=O)c3ccc(F)cc3)CC2)c2ccccc21
[1]
  Potency: inactive
[6]
  Potency: 18.7 µM (active)

## Cc1c(OCC(F)(F)F)ccnc1CS(=O)c1nc2ccccc2[nH]1 (stereo not drawn)
[1]
  Potency: inactive
[6]
  Potency: inactive
[3]
  Z-AUC: 1.49 (inactive)
[3]; [7]
  Z-AUC: 0.689
[3]; measured here: PEO4 Z-AUC
  Z-AUC: 0.798
[5]; [13]
  activity, negative = inhibition: -19.3% (inactive)
[5]; [14]
  activity, negative = inhibition: -5.11% (inactive)
3D7
  Potency: inactive
AA1029
  Potency: inactive
AS120
  Potency: inactive

## O=C1NC(=O)C(c2ccccc2[N+](=O)[O-])=C1Nc1ccc(O)c(Cl)c1
[1]
  Potency: inactive
[3]
  Z-AUC: 0.891 (inactive)
[3]; [7]
  Z-AUC: 0.49
[3]; measured here: PEO4 Z-AUC
  Z-AUC: 0.349

## O=C(CCc1ccc(O)cc1)c1c(O)cc(O)cc1O
[1]
  Potency: 3.32 µM (active)
[6]
  Potency: inactive
[3]
  Z-AUC: -0.868 (inactive)
[3]; [7]
  Z-AUC: -0.361
[3]; measured here: PEO4 Z-AUC
  Z-AUC: -0.52

## Nc1cc(C(Cl)=C(Cl)Cl)c(S(N)(=O)=O)cc1S(N)(=O)=O
[1]
  Potency: inactive
[3]
  Z-AUC: 1.44 (inactive)
[3]; [7]
  Z-AUC: 1.19
[3]; measured here: PEO4 Z-AUC
  Z-AUC: 1.34
[5]; [11]
  activity, negative = inhibition: -2.96% (inactive)
[5]; [12]
  activity, negative = inhibition: 1.59% (inactive)
3D7
  Potency: inactive
7G8
  Potency: inactive
AA1029
  Potency: inactive

## Cc1cc(Cl)ccc1OCCCC(=O)NO
[1]
  Potency: inactive
[3]
  Z-AUC: 0.502 (inactive)
[3]; [7]
  Z-AUC: 0.403
[3]; measured here: PEO4 Z-AUC
  Z-AUC: 0.182

## O=C(NCCO[N+](=O)[O-])c1cccnc1
[1]
  Potency: inactive
[6]
  Potency: inactive
[3]
  Z-AUC: -0.64 (inactive)
[3]; [7]
  Z-AUC: -0.487
[3]; measured here: PEO4 Z-AUC
  Z-AUC: -0.272
[4]; [8]
  z-score: 1.2
[4]; [9]
  z-score: 0.824
[4]; [10]
  z-score: 0.646
[5]; [13]
  activity, negative = inhibition: 22.6% (inactive)
[5]; [14]
  activity, negative = inhibition: 3.27% (inactive)
3D7
  Potency: inactive
7G8
  Potency: inactive
AA1029
  Potency: inactive
AS120
  Potency: inactive

## CN(C)C(=O)COC(=O)Cc1ccc(OC(=O)c2ccc(N=C(N)N)cc2)cc1
[1]
  Potency: inactive
[2]
  Potency: inactive
[3]
  Z-AUC: -0.267 (inactive)
[3]; [7]
  Z-AUC: -0.623
[3]; measured here: PEO4 Z-AUC
  Z-AUC: -0.684
[5]; [13]
  activity, negative = inhibition: -4.03% (inactive)
[5]; [14]
  activity, negative = inhibition: 4.45% (inactive)
3D7
  Potency: inactive
7G8
  Potency: inactive
AA1029
  Potency: inactive
AS120
  Potency: inactive

## Cc1nccn1CC1CCc2c(c3ccccc3n2C)C1=O (stereo not drawn)
[1]
  Potency: inactive
[6]
  Potency: 2.64 µM (active)
[4]; [8]
  z-score: 0.748
[4]; [9]
  z-score: 0.745
[4]; [10]
  z-score: 0.411

## O=C1c2ccccc2-c2n[nH]c3cccc1c23
[1]
  Potency: inactive
[2]
  Potency: inactive
[5]; [13]
  activity, negative = inhibition: -18.5% (inactive)
[5]; [14]
  activity, negative = inhibition: -1.75% (inactive)
3D7
  Potency: inactive
AA1029
  Potency: inactive
AS120
  Potency: inactive

## O=C1CCc2ccc(OCCCCN3CCN(c4cccc(Cl)c4Cl)CC3)cc2N1
[1]
  Potency: inactive
[6]
  Potency: inactive
[3]
  Z-AUC: -1.31 (inactive)
[3]; [7]
  Z-AUC: -0.72
[3]; measured here: PEO4 Z-AUC
  Z-AUC: -1.21
7G8
  Potency: 12.6 µM (active)

## O=c1c(O)c(-c2cc(O)c(O)c(O)c2)oc2cc(O)cc(O)c12
[1]
  Potency: 26.4 µM (active)
[3]
  Z-AUC: 1.5 (inactive)
[3]; [7]
  Z-AUC: 1.23
[3]; measured here: PEO4 Z-AUC
  Z-AUC: 1.17

## Cc1ccc(C(=O)c2cc(O)c(O)c([N+](=O)[O-])c2)cc1
[1]
  Potency: inactive
[6]
  Potency: inactive
[3]
  Z-AUC: -0.393 (inactive)
[3]; [7]
  Z-AUC: -0.655
[3]; measured here: PEO4 Z-AUC
  Z-AUC: -0.817
[4]; [8]
  z-score: 0.222
[4]; [9]
  z-score: 0.88
[4]; [10]
  z-score: 0.533

## COc1ccc2cc([C@H](C)C(=O)O)ccc2c1
[1]
  Potency: inactive
[6]
  Potency: inactive
[3]
  Z-AUC: -0.4 (inactive)
[3]; [7]
  Z-AUC: -0.248
[3]; measured here: PEO4 Z-AUC
  Z-AUC: -0.0585
[5]; [11]
  activity, negative = inhibition: 6.49% (inactive)
[5]; [12]
  activity, negative = inhibition: -0.339% (inactive)
7G8
  Potency: inactive
AA1029
  Potency: inactive
AS120
  Potency: inactive

## CC(C)c1ccc2c(c1)c(SC(C)(C)C)c(CC(C)(C)C(=O)O)n2Cc1ccc(Cl)cc1
[1]
  Potency: inactive
[3]
  Z-AUC: 1.24 (inactive)
[3]; [7]
  Z-AUC: 0.791
[3]; measured here: PEO4 Z-AUC
  Z-AUC: 0.661

## CN(C)c1ccc(O)c2c1C[C@H]1C[C@H]3[C@H](N(C)C)C(=O)C(C(N)=O)=C(O)[C@@]3(O)C(=O)C1=C2O
[1]
  Potency: 20.9 µM (active)
[3]
  Z-AUC: 0.306 (inactive)
[3]; [7]
  Z-AUC: 0.206
[3]; measured here: PEO4 Z-AUC
  Z-AUC: 0.369

## Cc1cccc(C#Cc2ccccc2)n1
[1]
  Potency: inactive
[6]
  Potency: inactive

## COc1cc(OC)c(C(=O)CCCN2CCCC2)c(OC)c1
[1]
  Potency: inactive
[2]
  Potency: inactive
[3]
  Z-AUC: 1.29 (inactive)
[3]; [7]
  Z-AUC: 0.91
[3]; measured here: PEO4 Z-AUC
  Z-AUC: 0.794
[4]; [8]
  z-score: 1.14
[4]; [9]
  z-score: 0.362
[4]; [10]
  z-score: -0.41
[5]; [11]
  activity, negative = inhibition: 17.5% (inactive)
[5]; [12]
  activity, negative = inhibition: 11% (inactive)
3D7
  Potency: inactive
7G8
  Potency: inactive
AA1029
  Potency: inactive
AS120
  Potency: inactive
